# The campaign covered roughly 16,000 compounds. About 5,700 (36%) were called active. About 24% were inconclusive and are not listed. This is one part of the list. A number with no mark means an inactive call. Calls come from the whole dose curve; as a rule, active = well fitted curve in the direction sought with a large enough effect; inconclusive = small, poorly fitted or top-dose-only effect, or effect the other way; inactive = no such curve, though single readings can be large or run the other way.
# Target: Cytochrome P450 1A2 (Homo sapiens) (UniProt P05177)
# Sequence (P05177 whole entry, looked up): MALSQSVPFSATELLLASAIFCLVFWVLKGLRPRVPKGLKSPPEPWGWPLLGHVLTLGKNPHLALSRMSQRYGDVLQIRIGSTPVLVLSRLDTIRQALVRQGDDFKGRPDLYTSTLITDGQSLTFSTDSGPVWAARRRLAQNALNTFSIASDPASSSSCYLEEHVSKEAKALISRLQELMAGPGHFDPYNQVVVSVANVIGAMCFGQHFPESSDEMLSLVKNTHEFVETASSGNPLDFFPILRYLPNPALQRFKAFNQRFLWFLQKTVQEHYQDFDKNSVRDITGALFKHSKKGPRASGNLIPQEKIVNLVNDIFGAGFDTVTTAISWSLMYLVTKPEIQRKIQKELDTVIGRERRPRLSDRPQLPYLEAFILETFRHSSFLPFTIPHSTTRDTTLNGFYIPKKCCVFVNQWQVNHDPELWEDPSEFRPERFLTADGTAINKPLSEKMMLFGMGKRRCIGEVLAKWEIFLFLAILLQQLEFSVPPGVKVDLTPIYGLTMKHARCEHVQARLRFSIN
# Assay: Cytochrome panel assay with activity outcomes
# Conditions: recombinant CYP, pro-luciferin dealkylation, luminescence, p450-cyp1a2; series mostly up to 57.1 µM; activity, negative = inhibition: at the top concentration
# % is set by controls: 0 for no effect and ±100 for the full control effect.
SMILES,"activity, negative = inhibition",AC50
CCN(CC)CCO[C@H]1CC[C@@]2(C)C(=CC[C@@H]3[C@H]2CC[C@]2(C)C(=O)CC[C@H]32)C1,-19.9%,
O=C1OC(=O)[C@@H]2[C@@H]1[C@@H]1CC[C@H]2O1,-1.88%,
CC[N+](C)(C)c1cccc(O)c1,-7.54%,
O=C(O)C[O][Sb][O]CC(=O)O,-7.83% [at 2.29 µM],
CCN1C[C@]2(C)CC[C@H](OC)[C@@]34[C@@H]2[C@H](OC(C)=O)[C@]2(OCO[C@@]25C[C@@H](OC)[C@@H]2C[C@@]3(O)[C@H]5[C@@H]2OC)[C@H]14,-3.74% [at 25.6 µM],
NC(N)=Nc1ccc2[nH]c3c(c2c1)C[C@]1(O)[C@@H]2Cc4ccc(O)c5c4[C@]1(CCN2CC1CC1)[C@H]3O5,9.9%,
CCCCn1c(O)c(C(CC)=NCc2ccc(F)cc2)c(=O)[nH]c1=O,,8.91 µM (active)
COc1cc(/C=N/NC(=O)CN2CC(c3ccccc3)CC2=O)ccc1OC(=O)N(C)C (stereo not given),-10.2%,
Cc1ccccc1OCCN=Cc1c(O)n(C)c(=O)n(C)c1=O,,12.6 µM (active)
Fc1ccccc1CCNCc1cccc(Cl)c1Cl,,5.62 µM (active)
CN1C2CCC1CC(OC(=O)c1ccc(Cl)cc1)C2 (stereo not given),3.37%,
CC(C)[C@@]1(NC(=O)[C@@H]2C[C@H]3c4cccc5[nH]cc(c45)C[C@@H]3N(C)C2)O[C@@]2(O)[C@H]3CCCN3C(=O)[C@H](Cc3ccccc3)N2C1=O,-4.49%,
COCC(=O)N1CCC2(CCCN(Cc3ccncc3)C2)CC1,-9.26%,
CCCCCCN=Cc1c(O)n(C)c(=O)n(C)c1=O,,12.6 µM (active)
COc1ccc(C(=O)O[C@H]2CC[C@@]3(C)[C@H]4CC[C@H]5[C@]3(C[C@]3(O)[C@H]6CN7C[C@H](C)CC[C@H]7[C@](C)(O)[C@]6(O)[C@H](O)C[C@]53O)O[C@]24O)cc1OC,-20.9% [at 2.29 µM],
CC(C)c1c(CN(C)[C@@H](C)Cc2ccccc2)n(C)n(-c2ccccc2)c1=O,-19.1% [at 25.6 µM],
Oc1ccc2[nH]cc(CCCCN3CC=C(c4ccccc4)CC3)c2c1,,31.6 µM (active)
NCCc1ccc(O)cc1,-14.6%,
COc1ccc(C2SCC(=O)Nc3c2c(C)nn3C2CCOC(C)(C)C2)cc1 (stereo not given),-2.75%,
CC(=O)[C@@H]1CC[C@@H]2[C@@H]3CC=C4C[C@H](OS(=O)(=O)O)CC[C@@]4(C)[C@H]3CC[C@]21C,-7.33%,
O=C1CCCN1CC#CCN1CCCC1,2.85%,
N[C@H](CCCCCP(=O)(O)O)C(=O)O,-15.1%,
OC1(c2ccc(F)cc2)CCNC1 (stereo not given),-3.59%,
Cc1cc(C(C)(C)C)cc(C)c1CC1=NCCN1,-8.4% [at 25.6 µM],
c1ccc(N2CC3(CCNCC3)C2)cc1,3.8%,

SMILES,"activity, negative = inhibition",AC50
CC(C)Oc1cccnc1N(C)C1CCN(Cc2ccccc2)CC1,9.93%,
N#CC(C#N)=Cc1cc(O)c(O)c(O)c1,-7.18%,
CCCc1cc2c(n1CCO)C(C)C1CN(C(=O)c3ccccc3)C(C)(C(=O)OC)C21 (stereo not given),-19.8%,
NC(=NCCc1ccc(I)cc1)SCCCc1cnc[nH]1,,15.8 µM (active)
CC(C)C(=O)Nc1ccc([N+](=O)[O-])c(C(F)(F)F)c1,,0.316 µM (active)
O=C(Oc1ccccc1)N1CCC2(CCCN(Cc3nccs3)C2)CC1,1.1%,
CSC([N-]/N=C/c1cccc(C)n1)=[S]=[Cu].CS[C@H]([S-])[N-]/N=C/c1cccc(C)n1,,0.631 µM (active)
CCCn1c(C)c(C(=O)c2cccc3ccccc23)c2ccccc21,,2 µM (active)
NC[C@H](O)c1ccc(O)cc1,,inactive
COc1cc2c3cc1Oc1cc(ccc1O)C[C@@H]1c4c(cc(OC)c(O)c4Oc4cccc(c4)C[C@H]3N(C)CC2)CC[N+]1(C)C,-8.38% [at 25.6 µM],
c1cc(CN2CCC3(CCNCC3)CC2)ccn1,-15.3%,
CCCCc1ccc(C(=O)O)nc1,-5.09% [at 25.6 µM],
COC1=C[C@H]2C3=C([C@H]2C1=O)[C@H](NC(C)=O)CCc1cc(OC)c(OC)c(OC)c13,-7.51% [at 25.6 µM],
CN1CCc2cc(O)cc3c2[C@H]1Cc1ccc(O)c(O)c1-3,,12.6 µM (active)
O=C(O)[C@@H](Br)[C@H](Br)C(=O)O,5.86% [at 11.4 µM],
O=[N+]([O-])O[C@H]1CO[C@H]2[C@H]1OC[C@@H]2O[N+](=O)[O-],0.921% [at 25.6 µM],
O=C(c1cc2cc3ccc(Cl)cc3nc2o1)N1CCC2(CC1)OCCO2,,6.31 µM (active)
CCCN1CCC[C@H](c2cccc(C#N)c2)C1,-12.2%,
CC(C)CN1CC2(CCN(C(=O)c3ccncc3)CC2)C1,-7.67%,
COc1cc2c(cc1OC)[C@]13CC[N@+]4(C)CC5=CCO[C@H]6CC(=O)N2[C@@H]1[C@@H]6[C@@H]5C[C@]34O,-11.4% [at 2.29 µM],
O=C(O)CC[N+](=O)[O-],-2.88%,
NC[C@H](CS(=O)(=O)O)c1ccc(Cl)cc1,-14.4%,
CC[C@@]1(c2ccc(N)cc2)CCC(=O)NC1=O,,inactive
C[C@H](Br)C(=O)N[C@H](CO)C(=O)O,-13.1% [at 11.4 µM],
CCOc1ccc2c(c1)C(C)=CC(C)(C)N2,,5.01 µM (active)

# From PubChem BioAssay AID1851 (National Center for Advancing Translational Sciences (NCATS), 2009)
